# Reference: PubChem BioAssay (NCATS)
# “And” between values parts separate entries of the source, which are not always exact repeats. Equal entries are not always repeated. Results filed as inconclusive are left out. A number with no mark means an inactive call. The source made the active and inactive calls. The call rests on the fitted dose curve; in most records, active means well fitted inhibition curve with a large enough effect in the signal ratio, with a control signal flat (not every such curve was filed as active); inconclusive means small, poorly fitted or top-dose-only effect, or effect the other way, or a change in a side signal; inactive means no such curve, though single readings can be large or run the other way; the % refers to the signal ratio.
# Target: Retinoic acid receptor RXR-alpha (Homo sapiens) (UniProt P19793)
# Sequence (P19793 whole entry, looked up): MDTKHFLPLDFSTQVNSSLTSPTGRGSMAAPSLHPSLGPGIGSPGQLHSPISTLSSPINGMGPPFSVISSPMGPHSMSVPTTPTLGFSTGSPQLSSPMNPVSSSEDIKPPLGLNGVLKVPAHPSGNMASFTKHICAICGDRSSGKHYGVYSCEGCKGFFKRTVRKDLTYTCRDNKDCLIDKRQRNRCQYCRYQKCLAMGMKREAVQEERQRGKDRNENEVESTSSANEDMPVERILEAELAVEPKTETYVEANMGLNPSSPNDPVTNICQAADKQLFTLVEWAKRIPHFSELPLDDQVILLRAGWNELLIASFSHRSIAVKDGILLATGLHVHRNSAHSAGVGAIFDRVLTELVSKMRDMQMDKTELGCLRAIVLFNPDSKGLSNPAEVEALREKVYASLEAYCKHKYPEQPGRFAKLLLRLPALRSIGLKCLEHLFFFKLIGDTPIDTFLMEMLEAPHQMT
# Test: qHTS assay for small molecule antagonists of retinoid X receptor alpha signaling (AID 588546)
# Settings: HEK293T RXRa-UAS-bla, beta-lactamase ratio, antagonist mode
# From the text: NIH Chemical Genomics Center [NCGC] U.S. Environmental Protection Agency [EPA] National Institutes of Environmental Health Sciences [NIEHS] National Toxicology Program [NTP] NCGC Assay Overview The Retinoid X receptor (RXR), a nuclear hormone receptor is expressed in liver, spleen, placenta, epidermis, central nervous system. These receptors are able to form homo and heterodimers with other nuclear receptors and due to this heterodimerizing ability, RXR functions as master regulators producing diverse physiological effects. Three subtypes of RXR exist; alpha, beta and gamma. Retinoid X receptor alpha (RXR-alpha) has potential roles in metabolic signaling pathways, skin alopecia, dermal cysts, cardiac development, insulin sensitization etc. Therefore screening environmental chemicals on RXR-alpha signaling can be used for the studies focused on such therapeutic applications.
# NCGC Assay Protocol Summary Using a beta-lactamase reporter-gene under control of Retinoid X receptor--alpha (RXR-alpha) response element, a cell-based assay [GeneBLAzer (RXR-alpha -UAS-bla assay developed by Invitrogen] was used to measure RXR-alpha ligands signaling. GeneBLAzer RXR-alpha -UAS-bla HEK293T cells were used with assay medium containing 2% charcoal-stripped FBS. The assay was performed in clear bottom black Greiner 1536-well plates. Library compounds were measured for their ability to inhibit the reporter gene activity. Compounds were screened in a titration series in 1536-well format. The fluorescence intensity (405 nm excitation, 460/530 nm emission) was measured using an EnVision plate reader. Data was normalized relative to 9-cis-retinoic acid control (500 nM, 100%), and DMSO only wells (basal, 0%). Concentration-response titration points for each compound were fitted to the Hill equation yielding concentrations of half-maximal inhibition (IC50) and maximal response (efficacy) values. qHTS protocol for RXR-alpha beta-lactamase assay in antagonist mode [Step] [Parameter] [Value] [Description] 1. Reagent; 5 uL; 2500 cells/well 2. Incubation; 37 C for 4 hrs 3. Compounds; 23 nL; 0.59 nM to 92 uM 4. Controls (DMSO); 23 nL 5. Agonist (Stimulator); 1uL; 9-cis-retinoic acid at 500 nM and 100 nM final concentrations 6. Incubation; 37 C for 18 hrs 7. Detection reagent; 1 uL of CCF4-dye 8. Incubation; RT for 2 hrs 9. Detection; Fluorescence; Envision plate reader
# On the % scale 0 is the no-effect control and ±100 the full control effect.
Structure (SMILES),max response,Potency
Nc1cnn([C@@H]2O[C@H](CO)[C@@H](O)[C@H]2O)c(=O)n1,-17.1%,
Nc1ccccc1O,-7.25%,
CCCCCCCCOc1ccc(C(=O)O)cc1,-6.4%,
NC(=O)Nc1nc2ccccc2[nH]1,1.58%,
C/C(Cl)=C/CCl,6.91%,
C1CCCNCC1,5.08%,
Cc1ccc(S(N)(=O)=O)cc1,8.77% and 1.7%,
c1ccc2c(c1)ccc1ccccc12,9.87%,
CC(=O)OC1CC(C)OC(C)O1 (stereo not given),6% and 5.73%,
C=CC(=O)CC,10.2%,
C=C(C#N)C(=O)OCC,9.58%,
Brc1cc(Oc2cc(Br)c(Br)c(Br)c2Br)c(Br)c(Br)c1Br,8.94% and -3.66%,
Cc1c(C(=O)O)c(O)cc2c1C(=O)c1c(O)c([C@H]3O[C@H](CO)[C@@H](O)[C@H](O)[C@H]3O)c(O)c(O)c1C2=O,21%,
c1ccc(SCCSc2ccccc2)cc1,-1.47%,
CCCCC(CC)COP(=O)(OCC(CC)CCCC)OCC(CC)CCCC (stereo not given),-4.08%,
CCCCNCC,4.6%,
CCCCCCCCC1CO1 (stereo not given),-3.61%,
Cc1cc2nc(N)sc2cc1C,9.41%,
Oc1ccc(O)c2c(O)cccc12,-1.49%,
CCc1ccc(C(c2ccc(CC)cc2)C(Cl)Cl)cc1,-8.97%,

Structure (SMILES),max response,Potency
Cc1ccc2ccc3cccc4ccc1c2c34,-1.11%,
O=c1[nH]ncc2ccccc12,13%,
S=C(NC1CCCCC1)NC1CCCCC1,-14.3%,
CCCCC(CC)COC(=O)COc1ccc(Cl)cc1Cl (stereo not given),18.5% and 4.05%,
O=C(OCc1ccccc1)c1ccccc1O,-0.686% and -0.189%,
CCNC(=S)NCC,14.7%,
CCOc1ccc2nc(N)sc2c1,-7.66%,
O=CC(=O)c1ccccc1,6.37%,
Cc1c2ccccc2c(C)c2c1ccc1ccccc12,,8.91 µM (active)
CCN(CC)c1ccc(N)cc1,-16.2%,
Cc1ccccc1OCC1CO1 (stereo not given),0.471%,
c1cc2c3c(c1)ccc1cccc(c13)C2,-11.6%,
CC(=O)Nc1cccc(C)c1,1.56%,
CC(CCC(=O)O)(c1ccc(O)cc1)c1ccc(O)cc1,11.2% and 0.834%,
OCC(CBr)(CBr)CBr,0.481%,
Cc1ccc(O)c(N)c1,11.9%,
CC(C)COC(=O)COc1cc(Cl)c(Cl)cc1Cl,8.47%,
CCCC(=O)OC(=O)CCC,2.23% and 15.8%,
Nc1cc([N+](=O)[O-])ccc1O,2.5% and -26.6%,
CC(C)S,1.63%,
